Experimental findings from PubChem BioAssay (Tox21) are described below.

Assay [1] can be described thus: qHTS assay to identify small molecule antagonists of the androgen receptor (AR) signaling pathway using the MDA cell line in the presence of 0.5 nM R1881 - cell viability counter screen (AID 1259242). Note: nearly all actives have a fitted effect of over 45% in size. In outline:
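Viability of MDA-kb2 cells was multiplexed with the luciferase AR readout; after 16 hr with compounds and R1881 at 0.5 nM final, CellTiter-Fluor fluorescence was recorded.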
(In general: In qHTS, concentration-response curves come from the screen itself.)

In assay [2] the target is Estrogen receptor (Homo sapiens) (UniProt P03372). The experiment in a line: qHTS assay to identify small molecule antagonists of the estrogen receptor alpha (ER-alpha) signaling pathway using the BG1 cell line in the presence of 0.1 nM 17-beta-estradiol (AID 1259244). Note: nearly all actives have a fitted effect of over 50% in size. Note: potency is the fitted concentration of half-maximal effect. In short, it runs like this:
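Estradiol at 0.1 nM (final) stimulates the endogenous ER-alpha of VM7Luc4E2 cells carrying an ERE-driven luciferase; compounds are co-incubated 22 h at 37C and luciferase output quantified by luminescence.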

A short description of assay [3]: qHTS assay to identify small molecule HDAC inhibitors (AID 1259364).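 Note: wild-type HCT-116 cells with endogenous class I/II HDAC activity; top concentration of the series differs between compounds; nearly all actives have a fitted effect of over 45% in size.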 In outline: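 Read-out: luminescence of HDAC-Glo I/II reagent, 30 min RT, reflecting class I/II deacetylase activity in whole HCT-116 cells pre-exposed 2 h to DMSO-dissolved compounds.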
The nature of assay [4]: qHTS assay to identify small molecule HDAC inhibitors - cell viability counter screen (AID 1259365). Note: series mostly up to about 92 µM; nearly all actives have a fitted effect of over 50% in size. In outline: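 Cytotoxicity was gauged in wild-type HCT-116 cells after a brief 2hr treatment with DMSO-dissolved compounds at 37C and 5% CO2, using CellTiter-Glo luminescence developed for 30min at room temperature.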
The nature of assay [5]: qHTS assay to identify small molecule agonists of the sonic hedgehog signaling (Shh) pathway - cell viability counter screen (AID 1259366). Note: nearly all actives have a fitted effect of over 50% in size. Note: potency is the fitted concentration of half-maximal effect. In outline:
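Stable Gli1-Luc NIH/3T3 clone, 2,000 cells/well. Compound exposure 24hr at 37C. Read-out: CellTiter-Fluor fluorescence.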

Assay [6] can be described thus: qHTS assay to identify small molecule antagonists of the sonic hedgehog signaling (Shh) pathway - cell viability counter screen (AID 1259367). Note: nearly all actives have a fitted effect of over 55% in size. Note: potency is the fitted concentration of half-maximal effect. In outline:
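Using CellTiter-Fluor, viability of Gli1-Luc reporter 3T3 cells is read by fluorescence in the wells used for the Shh luciferase assay. Treatment lasts 23 hr with conditioned medium, then reagent 1 hr at 37C.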

Assay [7] is described as follows: qHTS assay to identify small molecule agonists of the sonic hedgehog signaling (Shh) pathway (AID 1259368; calls by dose curve;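 note: NIH/3T3-derived 3T3Gli1-Luc cells carrying a stable Gli1-driven firefly luciferase reporter; series mostly up to about 92 µM; nearly all actives have a fitted effect of over 15% in size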). In short, it runs like this:
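A Gli1 transcriptional response element controlled firefly luciferase in 3T3Gli1-Luc cells. Compounds and a positive control were added 4 hr after plating, and cells were incubated a further 24 hr at 37 C before luminescence detection.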

Assay [8] can be described thus: qHTS assay to identify small molecule antagonists of the sonic hedgehog signaling (Shh) pathway (AID 1259369; calls by dose curve; note: nearly all actives have a fitted effect of over 45% in size; note: potency is the fitted concentration of half-maximal effect). In outline: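 For antagonist detection, the reporter line received test compounds together with conditioned medium, incubated 24hr at 37 C, 5% CO2, then luminescence was recorded following 30min room-temperature luciferase reagent incubation.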
The target in assay [9] is Estrogen receptor beta (Homo sapiens) (UniProt Q92731). Description: qHTS assay to identify small molecule antagonists of the estrogen receptor beta (ER-beta) signaling pathway (AID 1259378; active = well fitted inhibition curve with a large enough effect in the signal ratio in the repeat runs, not every such curve was filed as active; the % refers to the signal ratio; note: potency is the fitted concentration of half-maximal effect). In outline:
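Antagonist mode: compounds added to beta-lactamase reporter HEK293T ER-beta-UAS cells stimulated with E2 (1nM final), 16 hr at 37C. LiveBLAzer B/G FRET substrate, 2 hours room temperature, fluorescence read-out.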

The nature of assay [10]: qHTS assay to identify small molecule agonists of the androgen receptor (AR) signaling pathway in the presence of an antagonist - cell viability counter screen (AID 1259379).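 Note: MDA-kb2 human breast cancer cells carrying an MMTV luciferase reporter; series mostly up to about 92 µM; nearly all actives have a fitted effect of over 25% in size.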 In outline:
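Seed MDA-kb2 at 3,000 cells/well; incubate 5 hr, 37C, 0% CO2. Add nilutamide to 3.0uM final, then pin compounds at 15 concentrations. Incubate 16 hr. Add CellTiter-Fluor at 15 hr, read fluorescence after 1 hr.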

The nature of assay [11]: qHTS assay to identify small molecule agonists of the estrogen receptor beta (ER-beta) signaling pathway - cell viability counter screen (AID 1259380). Note: nearly all actives have a fitted effect of over 30% in size. Note: potency is the fitted concentration of half-maximal effect. In outline: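 CellTiter-Glo read, 30 min RT, same wells as bla assay; cells ER-beta-UAS-bla HEK293T; 16 hr compound, 37C; medium 2% charcoal-stripped FBS.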
Assay [12] is described as follows: qHTS assay to identify small molecule antagonists of the estrogen receptor beta (ER-beta) signaling pathway - cell viability counter screen (AID 1259382).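 Note: HEK293T cells carrying ER-beta-UAS-bla reporter stimulated with estradiol; series mostly up to about 92 µM; nearly all actives have a fitted effect of over 55% in size.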 In short, it runs like this:
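In this multiplexed counter screen, cells were seeded at 2,000 per well in medium with 2% charcoal-stripped FBS and incubated 6 hr before compound and 1nM final E2 were added. Sixteen hours later, ATP-based luminescence reported viability.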

For assay [13], the target named is Estrogen receptor (Homo sapiens) (UniProt P03372). The experiment in a line: qHTS assay to identify small molecule agonists of the estrogen receptor alpha (ER-alpha) signaling pathway in the presence of an antagonist (AID 1259383; calls by dose curve; note: nearly all actives have a fitted effect of over 15% in size; note: potency is the fitted concentration of half-maximal effect; for activation: top concentration of the series differs between compounds). In outline:
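Stably transfected VM7Luc4E2 reporter cells, kept 5 days in charcoal-stripped serum, received ICI-182,780 at 10.0nM final before compound addition. Following 22hr incubation at 37C and 5% CO2, luciferase signal was read by luminescence.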

The nature of assay [14]: qHTS assay to identify small molecule agonists or antagonists of the thyroid stimulating hormone receptor (TSHR) signaling pathway - wild type cell line counter screen (AID 1259384; calls by dose curve). In outline:
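Counter screen in untransfected Hek293: compounds (15-point titration, triplicate) plus phosphodiesterase inhibitor Ro20-1724 added after 18 h plating; 30 min RT. Intracellular cAMP via competitive d2/cryptate immunoassay, 1 h incubation.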

Assay [15] deals with Thyrotropin receptor (Homo sapiens) (UniProt P16473). The experiment in a line: qHTS assay to identify small molecule antagonists of the thyroid stimulating hormone receptor (TSHR) signaling pathway (AID 1259385; calls by dose curve; note: nearly all actives have a fitted effect of over 20% in size). In outline:
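Antagonist mode: compound-treated TSHR-expressing HEK293 cells were stimulated with 1.5 ng/mL TSH (final) in presence of Ro20-1724 for 30 min at RT. HTRF cAMP detection after 1 h; each compound tested at 15 concentrations, triplicate.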

Assay [16] is described as follows: qHTS assay to identify small molecule agonists of the estrogen receptor alpha (ER-alpha) signaling pathway in the presence of an antagonist - cell viability counter screen (AID 1259386).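 Note: cells exposed to compounds for 22 h at 37 °C before the viability read; nearly all actives have a fitted effect of over 30% in size.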 Note: potency is the fitted concentration of half-maximal effect. In short, it runs like this:
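Viability counter screen using VM7Luc4E2 (full-length ER-alpha, four ERE-luciferase). The cells were treated with compounds alongside ICI-182,780 10.0nM for 22hr, and live-cell protease fluorescence was quantified with CellTiter-Fluor.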

The target in assay [17] is Estrogen receptor beta (Homo sapiens) (UniProt Q92731). The experiment in a line: qHTS assay to identify small molecule agonists of the estrogen receptor beta (ER-beta) signaling pathway (AID 1259377; active = well fitted activation curve with a large enough effect in the signal ratio in the repeat runs, not every such curve was filed as active; the % refers to the signal ratio). In outline: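 Measured by fluorescence intensity from a B/G FRET beta-lactamase substrate (2 h, room temperature) in ER-beta-UAS-bla HEK293T cells treated with DMSO-dissolved compounds for 16 hr at 37C and 5% CO2.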

Assay [18] is described as follows: qHTS assay to identify small molecule phospholipidosis (PLD) inducers (AID 1259344; active = well fitted curve in the direction sought with a large enough effect; an effect the other way counts as inactive or inconclusive). In outline:
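Fluorescent phospholipid staining (LipidTOX Red) measured by automated microscopy in fixed HepG2 cells after 24 h treatment; nuclei counterstained with Hoechst 33342; amiodarone as reference inducer.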

Molecules are shown by their SMILES. Where “and” joins values, the source holds several entries; their conditions need not be identical. Equal entries are not always repeated. Records with an inconclusive call do not appear. Calls of active or inactive are those of the source. Unless noted, calls come from the whole dose curve; as a rule, active = well fitted curve in the direction sought with a large enough effect in the repeat runs; inconclusive = weak or mixed curves; inactive = no such curve, though single readings can be large; an effect the other way counts as inactive or inconclusive.

Chain of Estrogen receptor (Homo sapiens) (P03372 whole entry, looked up): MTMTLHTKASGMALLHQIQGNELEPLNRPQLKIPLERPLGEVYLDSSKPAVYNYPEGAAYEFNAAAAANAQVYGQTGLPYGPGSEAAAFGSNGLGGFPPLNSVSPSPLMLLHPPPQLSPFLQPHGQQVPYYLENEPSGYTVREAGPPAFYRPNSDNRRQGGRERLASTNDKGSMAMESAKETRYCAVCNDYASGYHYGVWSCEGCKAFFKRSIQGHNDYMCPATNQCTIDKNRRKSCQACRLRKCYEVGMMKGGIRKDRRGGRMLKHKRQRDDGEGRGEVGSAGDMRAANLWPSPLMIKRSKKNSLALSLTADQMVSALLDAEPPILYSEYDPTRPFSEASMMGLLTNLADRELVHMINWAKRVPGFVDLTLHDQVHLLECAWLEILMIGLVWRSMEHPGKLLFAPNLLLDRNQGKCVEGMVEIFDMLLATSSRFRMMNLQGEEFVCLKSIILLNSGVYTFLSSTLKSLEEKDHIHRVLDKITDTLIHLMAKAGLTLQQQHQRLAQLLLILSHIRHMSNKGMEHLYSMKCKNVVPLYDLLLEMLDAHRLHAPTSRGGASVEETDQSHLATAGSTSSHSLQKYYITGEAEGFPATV
Chain of Estrogen receptor beta (Homo sapiens) (Q92731 whole entry, looked up): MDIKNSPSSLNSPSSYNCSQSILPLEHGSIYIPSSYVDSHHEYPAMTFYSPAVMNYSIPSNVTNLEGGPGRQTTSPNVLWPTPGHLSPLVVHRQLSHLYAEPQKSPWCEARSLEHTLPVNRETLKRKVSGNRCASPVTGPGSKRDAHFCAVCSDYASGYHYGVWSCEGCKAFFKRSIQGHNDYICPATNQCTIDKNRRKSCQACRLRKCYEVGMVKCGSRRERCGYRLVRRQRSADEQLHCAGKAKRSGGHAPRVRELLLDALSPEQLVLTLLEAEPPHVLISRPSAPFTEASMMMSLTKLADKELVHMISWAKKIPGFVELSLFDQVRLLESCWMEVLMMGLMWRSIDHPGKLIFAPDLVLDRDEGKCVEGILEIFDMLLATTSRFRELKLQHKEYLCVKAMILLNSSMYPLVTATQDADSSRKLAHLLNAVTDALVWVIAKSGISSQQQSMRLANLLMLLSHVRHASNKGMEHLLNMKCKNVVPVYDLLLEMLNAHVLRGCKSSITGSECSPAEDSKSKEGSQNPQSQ
Chain of Thyrotropin receptor (Homo sapiens) (P16473 whole entry, looked up): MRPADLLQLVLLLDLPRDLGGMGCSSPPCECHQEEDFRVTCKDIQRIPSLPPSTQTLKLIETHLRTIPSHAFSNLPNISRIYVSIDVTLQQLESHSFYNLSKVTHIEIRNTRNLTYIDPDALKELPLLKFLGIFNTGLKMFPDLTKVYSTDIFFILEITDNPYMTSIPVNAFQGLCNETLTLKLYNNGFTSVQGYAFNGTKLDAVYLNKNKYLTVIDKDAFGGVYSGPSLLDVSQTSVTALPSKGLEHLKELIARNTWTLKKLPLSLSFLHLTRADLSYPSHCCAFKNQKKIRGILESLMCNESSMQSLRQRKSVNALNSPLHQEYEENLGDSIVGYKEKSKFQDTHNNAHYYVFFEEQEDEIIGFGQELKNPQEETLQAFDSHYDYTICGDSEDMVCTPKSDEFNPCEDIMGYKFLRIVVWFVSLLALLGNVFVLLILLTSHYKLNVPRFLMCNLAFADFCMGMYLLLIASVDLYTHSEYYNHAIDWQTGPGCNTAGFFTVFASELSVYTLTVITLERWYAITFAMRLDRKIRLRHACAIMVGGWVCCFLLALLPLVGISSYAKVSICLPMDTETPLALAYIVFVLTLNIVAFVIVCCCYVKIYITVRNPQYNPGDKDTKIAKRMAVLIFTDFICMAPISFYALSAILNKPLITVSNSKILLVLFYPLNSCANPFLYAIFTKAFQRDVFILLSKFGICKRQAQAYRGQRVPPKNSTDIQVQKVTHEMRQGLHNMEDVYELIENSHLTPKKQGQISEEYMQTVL

In the case of `COC(=O)CC#N`, the Potency result in [1], in [2], in [3], in assay [4], in [5] and in assay [6] was “inactive” each time. Moreover, the Potency result in [7], in assay [8], in assay [9], in assay [10], in [11] and in assay [12] was “inactive” each time. Also, the Potency result in assay [13], in assay [15] and in assay [16] was “inactive” throughout. The result in assay [14] was inactive.
In the case of `CCOC(=O)N1CCC(=C2c3ccc(Cl)cc3CCc3cccnc32)CC1`, the Potency entry in [1], in assay [3], in assay [4], in assay [6], in [7] and in assay [17] was “inactive” throughout. Moreover, the Potency result in assay [13] and in assay [16] was “inactive” in each case. Moreover, the Potency is 61.1 µM (active) in [2]; 61.1 µM (active) in assay [5]; 43.3 µM (active) and 13.3 µM (active) in assay [8]; 15.4 µM (active) in assay [9]; 48.6 µM (active) and 26.6 µM (active) in assay [11].
Consider `CC(C)(C)C1=CC(=O)C=C(C(C)(C)C)C1=O`, for which the Potency result in [1], in assay [2], in assay [3], in assay [4], in assay [5] and in assay [6] was “inactive” throughout. The Potency result in [7], in assay [8], in assay [9], in assay [10], in [11] and in assay [12] was “inactive” each time. Moreover, the Potency result in assay [13] and in assay [16] was “inactive” each time. In [14], the result was inactive.
For the compound `S=P(N1CC1)(N1CC1)N1CC1`, the Potency result in assay [1], in [2], in assay [18], in assay [3], in assay [4] and in assay [7] was “inactive” each time. In addition, the Potency entry in assay [10], in assay [11], in assay [12], in assay [13] and in [16] was “inactive” each time. For the same compound, the Potency in assay [6] is 57.4 µM (active); in [8], 22.9 µM (active). Further, the compound was called inactive in assay [14].
Consider `CCCCCCCCCCCCCOP(=O)(O)O`, for which the Potency result in [1], in assay [2], in assay [3], in assay [4], in [5] and in [6] was “inactive” throughout. Also, the Potency entry in [7], in assay [8], in assay [17], in assay [10], in [12] and in assay [13] was “inactive” each time. The Potency result in [15] is “inactive”. In assay [14], the compound was classed as inactive.
In the case of `CCCCCCCOC(=O)c1ccc(O)cc1`, the Potency entry in [1], in [2], in [3], in [4], in [5] and in [6] was “inactive” throughout. The Potency entry in assay [7], in assay [17], in assay [10] and in assay [16] was “inactive” in each case. In addition, the Potency in assay [8] is 43.3 µM (active); in assay [11] it was 30.7 µM (active) and 24.3 µM (active); in assay [13], 48.6 µM (active).
Consider `CC(=O)Oc1ccc(C2(c3ccc(OC(C)=O)cc3)C(=O)Nc3ccccc32)cc1`, for which the Potency result in assay [1], in assay [18], in assay [3], in [4], in assay [6] and in assay [7] was “inactive” each time. Besides, the Potency result in assay [17], in assay [11], in assay [12] and in assay [13] was “inactive” in each case. The Potency was 0.168 µM (active) in assay [2] and 0.668 µM (active) in [16]. Moreover, the compound was called inactive in assay [14].
As to `CC(C)=CCCC(C)CCOC(=O)C(C)C` (stereo not given), the Potency result in assay [1], in [2], in assay [3], in [4], in assay [5] and in [6] was “inactive” throughout. The Potency entry in assay [7], in assay [8], in assay [17], in assay [9], in assay [10] and in assay [11] was “inactive” in each case. The Potency entry in assay [12], in assay [13], in assay [15] and in assay [16] was “inactive” each time. Moreover, the result in [14] was inactive.
